Screens: PubChem BioAssay, several laboratories
PrP UTR inh – inhibition of PrP 5' UTR reporter expression; cell-based PrP 5' UTR mRNA reporter, plate reader; inhibition, % (test concentration not listed); actives 0.35% (n = 340,000); in the data active = inhibition above about 52%
FadD28 FP inh – blocks FadD28 binding to the bisubstrate probe; fluorescence polarization; inhibition, % at 12.5 µM; actives 0.22% (n = 360,000); AID 588549; in the data active = inhibition above about 8.5%, passing the limit was not always enough
BH1578 lux ind – induces V. cholerae light production without autoinducers. V. cholerae BH1578 lux reporter, luminescence, 6 h. activation, % at 18.7 µM. actives 0.16% (n = 350,000); in the data active = activation mostly above about 9.7%, no sharp cut-off
PrPC surface inh – reduces human prion protein on the cell surface; AID 720596; cell surface PrPC, TR-FRET read-out; P04156; inhibition, % at 13.8 µM; actives 0.43% (n = 370,000); in the data active = inhibition above about 24%
PriA SSB inh – K. pneumoniae PriA-SSBct interaction inhibition; AlphaScreen SSBct-PriA binding, biotinylated peptide; inhibition, % at 33 µM; actives 0.6% (n = 430,000); AID 1272365; in the data active = inhibition mostly above about 37%, no sharp cut-off; inactive = mostly below about 20%
PrPC confirm – confirmation of inhibitors of cell surface human prion protein; cell surface PrPC level, TR-FRET; actives 65% (n = 1,500); shares compounds with PrPC surface inh; inhibition, % at 13.8 µM; in the data active = inhibition above about 25%
LD9 cytotox – LD9 cell cytotoxicity, PrPc inhibitor counter-screen; inhibition, % at 13.8 µM; actives 29% (n = 1,500); shares compounds with PrPC surface inh; LD9 cells cytotoxicity, luminescence viability; in the data active = inhibition above about 9.5%
Hits are given with their value; n = inactive; x = no result given. In the library only some 1.4% were active in any assay of this set; here they are far more common.

SMILES	PrP UTR inh	FadD28 FP inh	BH1578 lux ind	PrPC surface inh	PriA SSB inh	PrPC confirm	LD9 cytotox
COc1cc(NS(=O)(=O)c2ccc(NC(=O)c3cc4cc([N+](=O)[O-])ccc4s3)cc2)ncn1	x	x	x	x	n	x	x
CC1=NN(c2ccccc2)C(=O)C1N=Nc1ccccc1 (stereo unspecified)	n	n	n	n	n	x	x
O=C(O)c1ccccc1Sc1ncnc2sc3c(c12)CCC3	n	n	n	45	n	63	n
CCc1ccccc1NC(=O)C1CCCN(S(=O)(=O)c2ccc3c(c2)CC(C)N3C(C)=O)C1 (stereo unspecified)	n	n	n	30.7	n	n	n
CC(C)CC(N)c1csc(Nc2cnccn2)n1 (stereo unspecified)	x	n	n	31	x	26	n
OC[C@H]1O[C@@H](c2nc3ccc(-c4nc(-c5ccc(Br)cc5)no4)cc3[nH]2)C[C@@H]1O	x	n	n	29.1	x	n	n
COc1ccc(CNC(=O)CN2C(=O)C3CCCN3c3ncc(Cl)cc32)cc1 (stereo unspecified)	n	n	n	26.1	n	n	n
Clc1ccc(CN2CCN(c3ncnc4c3cnn4-c3ccccc3)CC2)cc1Cl	x	x	x	x	n	x	x
Cc1nc(-c2ccc(N3CCN(C(=O)Nc4cccc(Cl)c4)CC3)nc2)no1	x	x	x	x	n	x	x
COc1ccc(N/C=C/C(=O)c2ccc(OC)c(OC)c2)cc1	n	n	n	n	n	x	x
CC(C)(C)c1nc(SCC(=O)NNC(=O)c2ccccc2)c2ccccc2n1	n	n	n	45	n	67	n
O=C(NN=C/C=C/c1ccco1)c1cccs1	x	x	x	x	n	x	x
O=c1c(Br)c(Br)cnn1-c1ccccc1	n	n	n	33	n	80	98
O=C(NNc1ccccc1)OCc1ccccc1	x	n	n	25	x	n	n
Cc1ccc2[nH]c3c(N4CCN(Cc5ccc6c(c5)OCO6)CC4)ncnc3c2c1	x	x	x	n	x	x	x
CCc1ccc2nc3c(c(C(=O)O)c2c1)CCC3	n	n	n	n	n	x	x
COC(=O)c1ccc(CN2C(=O)c3ccccc3C2=O)cc1	n	n	n	n	n	x	x
CO[C@H]([C@H](C)/C=C/N(C)C=O)[C@@H](C)C(=O)CC[C@H](C)[C@H](O)[C@H](C)[C@H]1OC(=O)/C=C/C(C)=C/C[C@H](O)C[C@@H]2C=CC[C@@H](C[C@H](OC)[C@@H](C)[C@@H](OC)C[C@@H](OC)[C@@H]1C)O2	x	x	x	47.8	x	39.0	26.4
Cc1cnc(NC(=O)CN2CCN(c3ccccn3)CC2)s1	n	n	n	37.9	n	30.9	11.2
CC(=O)CSc1ncnc2sc3c(c12)CCCC3	n	n	n	30	n	n	n
NC(=O)c1cc(NC(=O)c2ccc(NS(=O)(=O)c3cccs3)cc2)cc(C(N)=O)c1	n	x	n	32.6	n	34.6	n
COc1ccccc1CNC(=O)Cc1cc(-c2ccccc2F)on1	x	x	x	x	n	x	x
COc1nc(-c2ccccc2)c2cc(Br)ccc2n1	n	n	n	35.8	n	71.0	n
COc1ccc(NC(=S)N(CCC(C)C)C2CCN(C(C)C)CC2)cc1	n	x	n	n	n	x	x
CSc1cccc(NC(=O)c2cnn3ccccc23)c1	n	n	n	n	n	x	x
SMILES	PrP UTR inh	FadD28 FP inh	BH1578 lux ind	PrPC surface inh	PriA SSB inh	PrPC confirm	LD9 cytotox
Cc1nnc(NC(=O)CSc2nnc3ccc(-c4ccco4)nn23)s1	x	x	x	x	n	x	x
CN(CC(=O)Nc1cccc(S(=O)(=O)N2CCOCC2)c1)CC(=O)Nc1ccc(Cl)c(C(F)(F)F)c1	n	n	n	25	n	n	n
COc1ccc(C(=O)CCC(=O)NCCc2ccccc2F)cc1	n	n	n	n	n	x	x
COc1ccc(-c2cc(-c3ccccc3)nc(SCC(=O)Nc3nsc(-c4ccc(Cl)cc4)n3)c2C#N)cc1	x	x	x	x	n	x	x
O=S(=O)(Nc1cccc2cccnc12)c1ccccc1	n	n	n	53.8	n	39.5	80.9
CCOC(=O)C1CCN(c2nc3ccccc3n3c(=O)n(CC(=O)Nc4ccccc4F)nc23)CC1	x	x	x	x	n	x	x
Cc1sc2ncnc(Sc3ccccc3C(=O)O)c2c1C	n	n	n	94	n	121	n
O=C(CCCN1C(=O)/C(=C/c2ccc3c(c2)OCO3)SC1=S)N(CCO)Cc1ccccc1	x	x	x	x	n	x	x
O=C(Nc1ccc(OCc2ccccc2)cc1)c1cccs1	n	n	n	25.4	n	n	n
c1ccc2sc(Nc3nc4cc5c(cc4s3)OCO5)nc2c1	n	n	n	80.4	n	63.3	n
Cc1nnsc1C(=O)N1CCC(N2CCC(Oc3ccccc3F)CC2)CC1	x	x	x	x	n	x	x
Cc1cc(NC(=O)c2sc(Nc3ccc(F)cc3)nc2N)no1	n	n	n	25.8	n	25.8	12.6
Cc1cccc(NC(=O)N2CC(Oc3nccs3)C2)c1	x	x	x	x	n	x	x
NC(=O)c1cccc(-c2cc(Nc3ccc(OC(F)(F)F)cc3)ncn2)c1	n	n	n	51	n	n	n
CC(C)OC(=O)CSc1nc(Cc2cccs2)nc2ccccc12	n	n	n	37	n	n	n
C=CCn1c(SCc2c(C)noc2C)nc2cc(C(=O)O)ccc2c1=O	n	n	n	n	n	x	x
Cn1cc(Cl)c(-c2n[nH]c(=S)n2-c2ccccc2)n1	n	n	n	28.7	n	45.0	n
COc1cc(C=NNC(=O)CCn2nnc3ccccc32)ccc1O	x	x	x	x	n	x	x
COC(=O)c1ccc(NC(=O)Cn2c(-c3nonc3N)nc3ccccc32)cc1	n	n	n	n	n	x	x
Cc1ccc(S(=O)(=O)c2cccc(S(=O)(=O)N3CCOCC3)c2)cc1S(=O)(=O)N1CCOCC1	n	n	n	n	n	x	x
